Data published in PMC12864922, “TDP-43 directly inhibits mRNA accumulation in neurites through modulation of mRNA stability”.
Whole data set: some 9,900 sequences, median “r (bound/input frequency ratio)” near 0.7, cut for the highest 2% near 6.5. For the sample, the highest values were picked, then their nearest neighbours and some sequences at random.

B1: ENSMUSG00000031028.626|Tub (ssRNA)
RNA: GGGAGUUCUACAGUCCGACGAUCGCUUCGAUAUCCGCAUGCUAUUAGGGUAAAUGAAAGUUAGUCCUGGCUCUCAUCACCACCUUUCCUAGCUCAUCACUGUGCCUUCUUUCUUCCCUAAGAAAGACAAUGCACCCCUCUCUUCUGUUCUCCUGCCCCUUCGCCCCCACUGAGGUCCAGGUAGAGCAGAUGAGGCUGAAAUGUAGAGUGUUCUAUAGAGCAUCUCAGUAGCAUAGAAGGAGAAGCCCAGCUCCAACCUCCUGGACCCCAUACUGGUGACCAGCUUGGUGAGGACAGGCAAAAUCUCUUGCGGUCGCACUAGUGUGGAAUUCUCGGGUGUCAAGG
B2: ENSMUSG00000004113.212|Cacna1b (ssRNA)
RNA: GGGAGUUCUACAGUCCGACGAUCGCUUCGAUAUCCGCAUGCUAGCUCAGAGCAGCACGGGGGCUUGUGUCUUAGGGACAUUGACAGUGUCCAUCAGCAUGUCAGAGAAGCAGCUGUAGUGCCCGUGUUUCUCCCUGAGUCAUGGGUUCUGAAGAAGCCAGAGCGGCACAAUGCGUGCUUGCAUGAGGCACUUUCAGCCUUUUUAAAUCUGACUCUCAGGGAUGGGAUGCCUGCCAAGUAGGGUGUAAUCUCUGUUGUGUUUUUAAAACAACAACAACAAAAUAAAACAAAAAAAAAAAACCUACUCUUGCGGUCGCACUAGUGUGGAAUUCUCGGGUGUCAAGG
B3: ENSMUSG00000061578.1091|Ksr2|55:59 (ssRNA)
RNA: GGGAGUUCUACAGUCCGACGAUCGCUUCGAUAUCCGCAUGCUACAACCAUGAAAAUAGAGGUUUGUAAUGUACAGAAGGCUGGGGGAGCUUUCAGGGCACACGCCAGUUAUGUACAGAUGUGAAGCUGAGGUCUGAAGGAAAUGGAGGAAGUAGGAAGAUCAGACUGGUUGAAUUAGAAGUCUGUCACUCUAGGUGCUAAGUGACCUUGGACCCAGUCAGUUCUUGGAUUUCUGUUGUAGCCCAGGCUAGCCUCGAACCCUUGAUCCUCCUGUUCCUGGUAGAGAAACAGCCACUAAAUGGUGCUCUUGCGGUCGCACUAGUGUGGAAUUCUCGGGUGUCAAGG
B4: ENSMUSG00000004113.162|Cacna1b (ssRNA)
RNA: GGGAGUUCUACAGUCCGACGAUCGCUUCGAUAUCCGCAUGCUAGGUUUUCAGUCACAACACUUUCACUGUUUGUCAUUUCUAUGUAGUUGAUCUAGAAAAAGCAGAAAUCAAAACAGGAAAGGAAAUGUUUGUGUAACUUUAAAAAAAAAGUCAACAUGUAGGAAGGUCUCCAUUUUGCAUUGUUUCUGUGUCUUGUAUGCAAUGUUCCUGUAUGUUUCUACCCUGCCUGGGAUGUCCCCAAUGACCCUGGCUCCUCUGCUCAACCAAGUGCCUGAUCUCUGGCUCUGAGCAUCGUGGAUGAGCUCUUGCGGUCGCACUAGUGUGGAAUUCUCGGGUGUCAAGG
B5: ENSMUSG00000029636.179|Wasf3 (ssRNA)
RNA: GGGAGUUCUACAGUCCGACGAUCGCUUCGAUAUCCGCAUGCUACCCCUCCUGAAGCACAGCUCUCUUCUCUCCUGUUGUCGGCACAUUUUCAAUUUUAAAAAGUACCUCACAAGAUAAACUUGAUUCAGCCAGUUGCCCGGGCAGAGACCUGACUUCCCCUCUCCUGCCCUGAUCCUUUUUACCAAAUGGCGAUUCCAUAGUCCUGGCUGAGGCAGGGGCUCAAAGUCCAGUGUCUGCUUUGCAAUUCUGGAAGGACAGCUGCUUAUUUAAAUAAGUCUGUGAUAUCCGCAGGCUUGGGUUACCUCUUGCGGUCGCACUAGUGUGGAAUUCUCGGGUGUCAAGG
B6: ENSMUSG00000061578.745|Ksr2 (ssRNA)
RNA: GGGAGUUCUACAGUCCGACGAUCGCUUCGAUAUCCGCAUGCUACAUCUCUGGCUCUUUGUUUCCACUCUGGCCCAAGUUUGAGUCUCCAUAUGGGCCCUUCCUGUCCUCAUGCCCUGCCUGUCUUCAUUCCACCCAUCCACCCUCCUAAGGAUUGGUCUUGUUCCGAGAGUGAUCCUGGUAACGCCAAGCCUCCCUCUGCCCCUGUGUUGGCUUCUGUGACGGACUACCACACACCAAGAGGUUUUUCACAGUGAAGAUGUAUGCUCUCACCAUCCUACAGAUGCAAAGACCAAACACAAAGUCUCUUGCGGUCGCACUAGUGUGGAAUUCUCGGGUGUCAAGG
B7: ENSMUSG00000042529.290|Kcnj12 (ssRNA)
RNA: GGGAGUUCUACAGUCCGACGAUCGCUUCGAUAUCCGCAUGCUAGGCACCUGUCAUUCUUUCUGAGUAGGUGGGCCUGUAUCCAGAGCAGGGUCUAGGGGCUCCUGCUCCCGGCUCAUCUCAGUGGCCUGAAGCAUUCAAAACUCUAGCCAGCCCCAUCCUCCUCCCUGCCAGAAUGGUCCAGUCCCUGGGCCCUGCUGGAGAGCAGCUCAAACUGCCUUUCAUCUCUGCCAAAGGCAGGCAGAUGCUGUAUUUUCAAAUUCUCCUGCCCUCUUUUCCCCUUUUUCCCUGUAUUUAUUUAUUGCCUCUUGCGGUCGCACUAGUGUGGAAUUCUCGGGUGUCAAGG
B8: ENSMUSG00000042529.420|Kcnj12 (ssRNA)
RNA: GGGAGUUCUACAGUCCGACGAUCGCUUCGAUAUCCGCAUGCUAGUGUGUGUGUGAACAUGUGUGAGGGUGUGGAGGUCCCAGGGUGUGUGUAUGUGAAUGUCAGUGGCUUGGGUGCUGUGUGGAGAGAGAGAGAGAGAGAGAGAGAGAGAGAGAGAGAGAGAGAGAGAGAGAGCUGCACAGGAUGAAGCAGCUGCCCUGAGCCCAUCUGGUGCUGUGCACCUGGUCCUUGUCCAGCCGAGGGCCUGGGGGCAGAAGAACACACCAUAGGGAGGCCCUUGUAUGGGUGUCUGCCCUAUGUGAGGCUCUUGCGGUCGCACUAGUGUGGAAUUCUCGGGUGUCAAGG
B9: ENSMUSG00000042529.422|Kcnj12 (ssRNA)
RNA: GGGAGUUCUACAGUCCGACGAUCGCUUCGAUAUCCGCAUGCUAACAUGUGUGAGGGUGUGGAGGUCCCAGGGUGUGUGUAUGUGAAUGUCAGUGGCUUGGGUGCUGUGUGGAGAGAGAGAGAGAGAGAGAGAGAGAGAGAGAGAGAGAGAGAGAGAGAGAGCUGCACAGGAUGAAGCAGCUGCCCUGAGCCCAUCUGGUGCUGUGCACCUGGUCCUUGUCCAGCCGAGGGCCUGGGGGCAGAAGAACACACCAUAGGGAGGCCCUUGUAUGGGUGUCUGCCCUAUGUGAGGUCAUAGAAUGUUCUCUUGCGGUCGCACUAGUGUGGAAUUCUCGGGUGUCAAGG
B10: ENSMUSG00000042529.417|Kcnj12 (ssRNA)
RNA: GGGAGUUCUACAGUCCGACGAUCGCUUCGAUAUCCGCAUGCUAGUGUGUGUGUGUGUGUGUGUGUGUGUGUGAACAUGUGUGAGGGUGUGGAGGUCCCAGGGUGUGUGUAUGUGAAUGUCAGUGGCUUGGGUGCUGUGUGGAGAGAGAGAGAGAGAGAGAGAGAGAGAGAGAGAGAGAGAGAGAGAGAGAGCUGCACAGGAUGAAGCAGCUGCCCUGAGCCCAUCUGGUGCUGUGCACCUGGUCCUUGUCCAGCCGAGGGCCUGGGGGCAGAAGAACACACCAUAGGGAGGCCCUUGUAUGGGCUCUUGCGGUCGCACUAGUGUGGAAUUCUCGGGUGUCAAGG
B11: ENSMUSG00000042529.419|Kcnj12 (ssRNA)
RNA: GGGAGUUCUACAGUCCGACGAUCGCUUCGAUAUCCGCAUGCUAGUGUGUGUGUGUGUGUGAACAUGUGUGAGGGUGUGGAGGUCCCAGGGUGUGUGUAUGUGAAUGUCAGUGGCUUGGGUGCUGUGUGGAGAGAGAGAGAGAGAGAGAGAGAGAGAGAGAGAGAGAGAGAGAGAGAGAGCUGCACAGGAUGAAGCAGCUGCCCUGAGCCCAUCUGGUGCUGUGCACCUGGUCCUUGUCCAGCCGAGGGCCUGGGGGCAGAAGAACACACCAUAGGGAGGCCCUUGUAUGGGUGUCUGCCCUAUCUCUUGCGGUCGCACUAGUGUGGAAUUCUCGGGUGUCAAGG
B12: ENSMUSG00000042529.424|Kcnj12 (ssRNA)
RNA: GGGAGUUCUACAGUCCGACGAUCGCUUCGAUAUCCGCAUGCUAGUGUGGAGGUCCCAGGGUGUGUGUAUGUGAAUGUCAGUGGCUUGGGUGCUGUGUGGAGAGAGAGAGAGAGAGAGAGAGAGAGAGAGAGAGAGAGAGAGAGAGAGAGCUGCACAGGAUGAAGCAGCUGCCCUGAGCCCAUCUGGUGCUGUGCACCUGGUCCUUGUCCAGCCGAGGGCCUGGGGGCAGAAGAACACACCAUAGGGAGGCCCUUGUAUGGGUGUCUGCCCUAUGUGAGGUCAUAGAAUGUUAAAUCUAUUUUACUCUUGCGGUCGCACUAGUGUGGAAUUCUCGGGUGUCAAGG
B13: ENSMUSG00000042529.421|Kcnj12 (ssRNA)
RNA: GGGAGUUCUACAGUCCGACGAUCGCUUCGAUAUCCGCAUGCUAGUGUGAACAUGUGUGAGGGUGUGGAGGUCCCAGGGUGUGUGUAUGUGAAUGUCAGUGGCUUGGGUGCUGUGUGGAGAGAGAGAGAGAGAGAGAGAGAGAGAGAGAGAGAGAGAGAGAGAGAGAGCUGCACAGGAUGAAGCAGCUGCCCUGAGCCCAUCUGGUGCUGUGCACCUGGUCCUUGUCCAGCCGAGGGCCUGGGGGCAGAAGAACACACCAUAGGGAGGCCCUUGUAUGGGUGUCUGCCCUAUGUGAGGUCAUAGCUCUUGCGGUCGCACUAGUGUGGAAUUCUCGGGUGUCAAGG
B14: ENSMUSG00000042529.416|Kcnj12 (ssRNA)
RNA: GGGAGUUCUACAGUCCGACGAUCGCUUCGAUAUCCGCAUGCUAGUGUGUGUGUGUGUGUGUGUGUGUGUGUGUGUGUGAACAUGUGUGAGGGUGUGGAGGUCCCAGGGUGUGUGUAUGUGAAUGUCAGUGGCUUGGGUGCUGUGUGGAGAGAGAGAGAGAGAGAGAGAGAGAGAGAGAGAGAGAGAGAGAGAGAGAGCUGCACAGGAUGAAGCAGCUGCCCUGAGCCCAUCUGGUGCUGUGCACCUGGUCCUUGUCCAGCCGAGGGCCUGGGGGCAGAAGAACACACCAUAGGGAGGCCCUUGCUCUUGCGGUCGCACUAGUGUGGAAUUCUCGGGUGUCAAGG
B15: ENSMUSG00000042529.418|Kcnj12 (ssRNA)
RNA: GGGAGUUCUACAGUCCGACGAUCGCUUCGAUAUCCGCAUGCUAGUGUGUGUGUGUGUGUGUGUGUGAACAUGUGUGAGGGUGUGGAGGUCCCAGGGUGUGUGUAUGUGAAUGUCAGUGGCUUGGGUGCUGUGUGGAGAGAGAGAGAGAGAGAGAGAGAGAGAGAGAGAGAGAGAGAGAGAGAGAGCUGCACAGGAUGAAGCAGCUGCCCUGAGCCCAUCUGGUGCUGUGCACCUGGUCCUUGUCCAGCCGAGGGCCUGGGGGCAGAAGAACACACCAUAGGGAGGCCCUUGUAUGGGUGUCUGCUCUUGCGGUCGCACUAGUGUGGAAUUCUCGGGUGUCAAGG
B16: ENSMUSG00000042529.423|Kcnj12 (ssRNA)
RNA: GGGAGUUCUACAGUCCGACGAUCGCUUCGAUAUCCGCAUGCUAGUGAGGGUGUGGAGGUCCCAGGGUGUGUGUAUGUGAAUGUCAGUGGCUUGGGUGCUGUGUGGAGAGAGAGAGAGAGAGAGAGAGAGAGAGAGAGAGAGAGAGAGAGAGAGAGCUGCACAGGAUGAAGCAGCUGCCCUGAGCCCAUCUGGUGCUGUGCACCUGGUCCUUGUCCAGCCGAGGGCCUGGGGGCAGAAGAACACACCAUAGGGAGGCCCUUGUAUGGGUGUCUGCCCUAUGUGAGGUCAUAGAAUGUUAAAUCUCUCUUGCGGUCGCACUAGUGUGGAAUUCUCGGGUGUCAAGG

target: TDP-43 (Homo sapiens, UniProt Q13148 1-414); assay: RNA Bind-n-Seq with designed 260-mer pool; 25 mM Tris-HCl, 150 mM KCl, 3 mM MgCl2, BSA (printed 500 mg/mL), 20 units/mL SUPERase IN; pH not stated; 500 nM RNA pool, 1 h, 4 C; TDP-43 5, 50, 500 nM; high values mean tight binding; settings: protein: recombinant; tags: SBP (GST cleaved off with PreScission; pGEX-GST-SBP)
Sequence (Q13148 whole entry): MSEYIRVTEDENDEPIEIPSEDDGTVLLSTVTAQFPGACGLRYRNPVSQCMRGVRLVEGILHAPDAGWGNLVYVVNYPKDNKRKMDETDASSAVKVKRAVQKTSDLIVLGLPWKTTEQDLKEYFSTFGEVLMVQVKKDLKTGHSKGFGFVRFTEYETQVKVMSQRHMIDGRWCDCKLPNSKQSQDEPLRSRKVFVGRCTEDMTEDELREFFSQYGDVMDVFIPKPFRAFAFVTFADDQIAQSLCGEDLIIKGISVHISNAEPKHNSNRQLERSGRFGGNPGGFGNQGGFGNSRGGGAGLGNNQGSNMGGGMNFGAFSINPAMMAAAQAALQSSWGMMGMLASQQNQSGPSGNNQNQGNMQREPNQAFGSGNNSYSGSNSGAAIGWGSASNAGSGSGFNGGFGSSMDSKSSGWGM
Outline: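 Recombinant SBP-tagged TDP-43 at 5, 50 or 500 nM was captured on streptavidin beads, then incubated 1 h at 4 °C with 500 nM of an in vitro-transcribed 260-nt 3′ UTR oligo pool in 25 mM Tris-HCl, 150 mM KCl, 3 mM MgCl2, BSA and SUPERase IN. Bound RNA was washed, eluted with biotin, reverse transcribed, PCR-amplified and sequenced. Binding is R, each oligo's mapped-read-normalized abundance in the bound sample divided by its abundance in input. Duplicates used two independent protein batches.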

Point of comparison: B9, binding signal 6.32 R (bound/input frequency ratio). Against it:
- B1 — lower, 0.915 R (bound/input frequency ratio)
- B2 — lower, 0.697 R (bound/input frequency ratio)
- B3 — lower, 0.848 R (bound/input frequency ratio)
- B4 — lower, 1.13 R (bound/input frequency ratio)
- B5 — lower, 0.495 R (bound/input frequency ratio)
- B6 — lower, 1.1 R (bound/input frequency ratio)
- B7 — lower, 1.04 R (bound/input frequency ratio)
- B8 — higher, 6.59 R (bound/input frequency ratio)
- B10 — lower, 5.22 R (bound/input frequency ratio)
- B11 — higher, 6.65 R (bound/input frequency ratio)
- B12 — lower, 5.67 R (bound/input frequency ratio)
- B13 — lower, 6.04 R (bound/input frequency ratio)
- B14 — lower, 6.11 R (bound/input frequency ratio)
- B15 — higher, 6.38 R (bound/input frequency ratio)
- B16 — higher, 7.6 R (bound/input frequency ratio)
